From PubChem BioAssay AID602477 (National Center for Advancing Translational Sciences (NCATS), 2012) come the findings set out here.

Molecules are shown by their SMILES. Records with an inconclusive call do not appear. Values without a mark were called inactive. Active and inactive are the calls of the source. Calls come from the whole dose curve; as a rule, active = well fitted activation curve with a large enough effect; inconclusive = small, poorly fitted or top-dose-only effect; inactive = no such curve, though single readings can be large or run the other way.

The assay in a line: FLuc inhibitory activity for the follow-up compounds in a cell-based assay to assess the activity of miR-21. The conditions noted are these: HeLa miR-21-FLuc reporter, luciferase luminescence, 48 h; series mostly up to 38.3 µM; activity change, positive = activation: at the top concentration. From the text: NCGC Assay Overview: Firefly (Photinus pyralis) luciferase is one of the most commonly used transcriptional reporters. It is considered one of the more dynamically responsive reporters - that is, responsive to changes in reporter transcription - as it requires no post-translational modifications and is enzymatically active directly after protein synthesis (Wood, 1998). With no endogenous expression in mammalian cells and without the requirement of external excitation, it offers very little background signal, thus generally providing excellent signal to background for most assays. Previous profiling work to determine the prevalence of compounds that affect FLuc enzymatic activity (PubChem AID 411) identified that ~3% of the MLSMR library (then at ~72K) inhibited FLuc (Auld et al., 2008). […] Of the compounds identified in this profile that inhibited FLuc, 151 compounds were selected for further analysis, in an effort to better understand their mode of inhibiting FLuc. The assay described here was to determine the activity of the compounds in a cell-based firefly luciferase reporter gene assay originally designed to identify antagonists of miR-21. Compounds that inhibit miR-21 or compounds that stabilize FLuc intracellularly are identified as active compounds in the assay.
NCGC Assay Protocol Summary: Reagents: In-house detection reagent: 300mM Tris-HCl, 300mM Trizma base, 300mM MgCl, 1% Triton-X100, 5mM DTT, 500uM Coenzyme A trilithium salt (Sigma #C3019),450uM ATP (Sigma #A7699), 1mM D-luciferin sodium salt monohydrate (Biosynth #L8240) HeLa cells stably expressing firefly luciferase (FLuc) under the control of a CMV promoter (upstream) and a miR-21 binding sequence directly downstream of the gene. These cells endogenously express miR-21. Control compounds used were two known firefly luciferase inhibitors (3-(5-(3-chlorophenyl)-1,2,4-oxadiazol-3-yl)benzoic acid and 5-(2-fluorophenyl)-3-phenyl-1,2,4-oxadiazole), and DMSO. Assay Summary: 6uL of HeLa miR-21-FLuc cells in assay buffer (DMEM, Invitrogen #21063-029; 10% FBS, HyClone #SH30071.03) were dispensed at 2000cells/well (3.3 x 10^5 cells/mL) into Greiner solid-white TC-treated 1536-well plates using a Multidrop Combi (Thermo Fisher Scientific). Plates were incubated for one hour at 37 degree Celsius, 95% humidity, 5% CO2. These assay plates were then treated with 23nL of compound or DMSO using a Kalypsys pin tool, which allows for delivery of a 12-point titration of each compound to the assay plate, with a final compound concentration ranging from approximately ~38uM to 0.2nM. Assay plates were then incubated for 48 hours. After incubation, plates were allowed to come to RT for one hour prior to delivery of 3uL of 3X luciferase detection reagent. After a 15 minute incubation to allow for cell lysis, luciferase activity was measured using a ViewLux CCD imager (PerkinElmer), with an average exposure time of 2-12 seconds.
As to `c1ccc2sc(-c3ccc4c(c3)OCO4)nc2c1`, the Potency is 0.225 µM (active).

With `CC(=O)Oc1ccc(C(=O)Nc2ccccc2C(=O)Nc2ccc(C(=O)O)cc2)cc1`, the “activity change, positive = activation” value was -3.44%.

Take `Cc1c(NC(=O)c2cccs2)cccc1-c1nc2ccccc2s1`: the Potency was 20 µM (active).

In the case of `Cc1ccc(C(=O)Nc2cccc(C(=O)O)c2)cc1S(=O)(=O)N1CCOCC1`, the Potency was 12.6 µM (active).

Regarding `O=C(Nc1ccccc1C(=O)O)c1cc(S(=O)(=O)NCc2ccccc2)ccc1Cl`, the “activity change, positive = activation” value was -6.4%.

Turning to `O=C(Cc1ccccc1)Nc1ccccc1C(=O)Nc1ccc(C(=O)O)cc1`, the “activity change, positive = activation” value was 11.6%.

Turning to `O=C(Nc1ccccc1C(=O)O)c1ccccc1`, the Potency is 25.2 µM (active).

With `Cc1ccc(C(=O)Nc2ccc(C(=O)O)cc2)cc1S(=O)(=O)Nc1ccccc1`, the “activity change, positive = activation” value was 20.5%.

Consider `Cc1ccc(C(=O)O/N=C(\N)c2ccccn2)c(Cl)c1`, for which the Potency was 0.0318 µM (active).

With `COc1cccc(OC)c1C(=O)Nc1cccc(C(=O)Nc2cccc(C(=O)O)c2)c1`, the “activity change, positive = activation” value was 12.7%.

As for `CC(C)Oc1ccc(C(=O)Nc2ccc(-c3nc4ccccc4s3)cc2)cc1`, the Potency is 1.13 µM (active).

For the molecule `NC(=O)Cc1ccc2sc(-c3ccccc3)nc2c1`, the Potency is 1.26 µM (active).

Turning to `COc1ccc(NS(=O)(=O)c2cccc(C(=O)Nc3ccccc3C(=O)O)c2)cc1`, the “activity change, positive = activation” value was 5.31%.

`COc1ccc2nc(NC(=O)CCc3nc(-c4ccccc4F)no3)sc2c1`: the Potency is 2.52 µM (active).

Turning to `CC(C)CC(=O)Nc1cccc(C(=O)Nc2ccccc2C(=O)O)c1`, the “activity change, positive = activation” value is 9.15%.

As to `Nc1ccc(-c2nc3ccc(C(=O)O)cc3s2)cc1`, the Potency is 0.0142 µM (active).

With `CC(=O)Oc1ccc(C(=O)Nc2ccccc2C(=O)Nc2cccc(C(=O)O)c2)cc1`, the “activity change, positive = activation” value was -13%.

For `Cc1cccc(C(=O)Nc2ccccc2C(=O)Nc2ccc(C(=O)O)cc2)c1`, the Potency was 15.9 µM (active).

As to `COc1ccc2nc(NC(=O)c3ccc(NS(=O)(=O)c4cccs4)cc3)sc2c1`, the Potency is 8.95 µM (active).

Consider `O=C(Nc1c(Cl)cc(Cl)cc1-c1nc2ccccc2s1)c1ccc(Br)o1`, for which the Potency is 12.6 µM (active).

As for `O=C(Nc1ccc(Cl)cc1-c1nc2ccccc2s1)c1ccco1`, the Potency was 20 µM (active).

Consider `CN(C)S(=O)(=O)c1ccc(C(=O)Nc2cccc(C(=O)O)c2)cc1`, for which the “activity change, positive = activation” value was 24.8%.

For the molecule `O=C(O)c1cccc(NC(=O)c2ccc(S(=O)(=O)c3ccccc3)cc2)c1`, the “activity change, positive = activation” value is 15.2%.

Take `COc1cc(OC)cc(C(=O)Nc2ccc(-c3nc4ccccc4s3)c(C)c2)c1`: the Potency was 11.3 µM (active).

Take `CCOc1ccc2nc(NC(=O)c3cc([N+](=O)[O-])ccc3N3CCOCC3)sc2c1`: the Potency is 5.04 µM (active).

Regarding `O=C(Nc1ccc(-c2nc3ccccc3s2)cc1)C1=COCCO1`, the Potency was 0.01 µM (active).

Take `CCOc1c(Cl)cc(C(=O)Nc2ccccc2C(=O)O)cc1Cl`: the Potency is 5.04 µM (active).

On to `Cc1ccc(C(=O)Nc2ccc(C(=O)O)cc2)cc1S(=O)(=O)NCc1ccccc1`, for which the “activity change, positive = activation” value is 11.9%.

On to `Nc1ccc2nc(-c3ccccc3)sc2c1`, for which the Potency was 0.0634 µM (active).

For `O=C(Nc1ccccc1C(=O)O)c1cccc(S(=O)(=O)Nc2ccc(Br)cc2)c1`, the “activity change, positive = activation” value is 9.47%.

Turning to `COc1ccc(C(=O)Nc2ccccc2C(=O)Nc2ccc(C(=O)O)cc2)cc1`, the Potency was 8.95 µM (active).

As to `CN=c1scc(-c2ccccc2F)n1/N=C/c1ccc[nH]1`, the “activity change, positive = activation” value was -64.3%.

As to `Cc1ccc(S(=O)(=O)N2CCN(C(=O)c3ccccc3-c3nc4ccccc4s3)CC2)c(C)c1`, the Potency is 20 µM (active).

Turning to `O=C(Nc1ccccc1C(=O)O)c1ccc(NC(=O)C2CC2)cc1`, the “activity change, positive = activation” value was -13.5%.

Regarding `O=C(O)c1cccc(NC(=O)c2cccc(S(=O)(=O)N3CCc4ccccc43)c2)c1`, the “activity change, positive = activation” value is 18.1%.

As for `CCOc1ccc2nc(NC(=O)c3cccnc3)sc2c1`, the Potency was 1.13 µM (active).

With `Nc1ccccc1-c1nc2ccccc2s1`, the Potency is 3.18 µM (active).

Regarding `O=C(O)c1ccc(NC(=O)c2cccc(C(=O)Nc3ccc(C(=O)O)cc3)c2)cc1`, the “activity change, positive = activation” value was 8.99%.
